# Laboratory results: PubChem BioAssay
# Calls of active or inactive are those of the source.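 Rule for the calls, unless noted: active = inhibition above 20% together with a positive visual image hit; inconclusive = visual image hit but inhibition not above 20%; inactive = no visual image hit.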
# What was measured:
# [1] = inhibitors of TNFa-induced NFkB p65 translocation, primary screen, imaging, HUVEC, MLSMR starter and 10KST1 sets (AID 438); details: HUVEC TNFa-induced p65 nuclear translocation; cell count: measured here: nuclei count (cytotoxicity indicator), at 2.08 µM; inhibition: at 2 µM, stronger effect = higher value, 0% TNFa-plus-vehicle, 100% no-TNFa wells;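 note: compound added about 3h40 before a 20 min TNFalpha stimulation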;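 for inhibition: signal is the nuclear over cytoplasmic p65 intensity ratio per well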
# [2] = inhibitors of mutant huntingtin aggregation, primary screen, imaging, exon1htt(103Q)mCFP cells, high-content imaging (AID 483;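 active = visual image review flags a hit and inhibition of aggregation exceeds 20%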;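 note: compound exposure lasted 3 days before fixation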;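 for nuclei count: percent of the per-plate median nuclei count of sample wells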); details: exon1htt(103Q)mCFP cell line, aggregate imaging, at 2 µM; inhibition of aggregation: stronger effect = higher value; nuclei count: measured here: cell count, toxicity
# [3] = inhibitors of E-selectin induction by TNFa, primary screen, imaging, HUVEC, immunofluorescence, MLSMR starter and 10KST1 sets (AID 487;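 active = visually confirmed hit in the image check and inhibition above 20%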;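 for inhibition: signal is fraction of cell area covered by stained E-selectin grains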;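 for nuclei count: 100% = median nuclei count of all wells on the same plate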); details: HUVEC TNFalpha-induced E-selectin immunofluorescence imaging, at 2 µM; inhibition: stronger effect = higher value; nuclei count: measured here: cell number, toxicity
# [4] = target: Voltage-gated potassium channel subunit beta-2 (Rattus norvegicus) (UniProt P62483); test: KvBeta enzyme negative modulators, primary screen, biochemical, NADPH fluorescence (AID 622;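 active = fluorescence slope higher than the sample average by over 3 SD, cut at about -0.22 in these data, passing the limit was not always enough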;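 note: slope of raw intensity against log time taken from 70 to 1610 s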); details: recombinant KvBeta, 4-cyanobenzaldehyde reduction, at 10 µM, stronger effect = higher value
# Voltage-gated potassium channel subunit beta-2 (Rattus norvegicus), sequence (P62483 whole entry, looked up): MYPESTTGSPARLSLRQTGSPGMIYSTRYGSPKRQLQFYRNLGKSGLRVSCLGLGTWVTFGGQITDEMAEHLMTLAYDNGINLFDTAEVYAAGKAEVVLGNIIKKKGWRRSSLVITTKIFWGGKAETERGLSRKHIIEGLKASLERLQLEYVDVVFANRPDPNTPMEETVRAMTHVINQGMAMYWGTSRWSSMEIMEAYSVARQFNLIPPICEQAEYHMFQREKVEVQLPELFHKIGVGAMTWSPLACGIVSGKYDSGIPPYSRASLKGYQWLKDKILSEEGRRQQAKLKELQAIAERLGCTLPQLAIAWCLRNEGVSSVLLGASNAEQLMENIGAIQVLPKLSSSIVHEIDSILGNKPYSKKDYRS
# [5] = target: Voltage-gated potassium channel subunit beta-2 (Rattus norvegicus) (UniProt P62483); test: KvBeta positive modulators, primary screen, biochemical, NADPH fluorescence (AID 623;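 active = NADPH fluorescence slope more negative than the mean of all samples by about 3 SD, 99.7% confidence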;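 note: fluorescence intensity change per second fitted from 20 to 320 s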); details: Recombinant KvBeta, NADPH fluorescence decrease slope, 10 min; at 10 µM; stronger effect = lower value
# [6] = target: Alpha-2C adrenergic receptor (Homo sapiens) (UniProt P18825); test: modulators of alpha2C/GIRK thallium flux, primary screen, cell-based, HEK293 alpha2C/GIRK1/2 (AID 624;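 active = fluorescence slope after compound addition differing from the mean of all screened samples at 99.7% confidence, in either direction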;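 note: slope of fluorescence ratio to pre-addition baseline per second over 15 to 24 s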); details: thallium flux BTC fluorescence, at 10 µM, actives lie on both sides
# Alpha-2C adrenergic receptor (Homo sapiens), sequence (P18825 whole entry, looked up): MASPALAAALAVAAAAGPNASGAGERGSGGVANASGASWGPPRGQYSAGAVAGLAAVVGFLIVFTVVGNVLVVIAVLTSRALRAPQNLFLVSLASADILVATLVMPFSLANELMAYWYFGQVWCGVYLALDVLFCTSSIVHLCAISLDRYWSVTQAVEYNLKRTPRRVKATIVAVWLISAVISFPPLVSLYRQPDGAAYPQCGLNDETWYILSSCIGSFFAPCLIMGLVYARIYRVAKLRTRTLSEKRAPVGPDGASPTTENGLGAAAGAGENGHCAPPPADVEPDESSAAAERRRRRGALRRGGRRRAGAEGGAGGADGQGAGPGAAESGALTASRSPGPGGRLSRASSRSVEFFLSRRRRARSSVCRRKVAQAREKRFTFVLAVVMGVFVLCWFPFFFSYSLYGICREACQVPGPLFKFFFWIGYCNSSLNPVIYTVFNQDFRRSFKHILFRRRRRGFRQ
# [7] = inhibitors of Sendai virus-induced IRF3 signaling, primary screen, TLR/RLR signaling modifier project, cell-based, Sendai virus stimulus, luciferase, 10K MLSCN set (AID 602276;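 active = inhibition at or above 50% at 10 µM; inactive = inhibition below 50%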;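 note: firefly luciferase from ISG56 promoter only with Renilla not read in this screen; 0% = Sendai virus plus DMSO and 100% = medium plus DMSO without virus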); details: HEK293 RL24 IRF3 luciferase reporter, at 10 µM, stronger effect = higher value
# [8] = inhibitors of poly I:C-induced TLR3 signaling, primary screen, cell-based, poly I:C stimulus, luciferase, 10K MLSCN set (AID 602277;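 active = inhibition of the reporter signal at or above 50%; inactive = inhibition below 50%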); details: HEK293-TLR3 RL24 IRF3 luciferase reporter, at 10 µM, stronger effect = higher value
Structure (SMILES),cell count [1],inhibition [1],inhibition of aggregation [2],nuclei count [2] [%],inhibition [3],nuclei count [3] [%],fluorescence slope [4],NADPH fluorescence slope [5],slope [6],inhibition [7],inhibition [8]
CCC(=O)N/C(N)=N/c1nc(C)c2cc(OC)ccc2n1,730,10.7% (inactive),-24.4% (inactive),95.9,9.1% (inactive),92.1,-0.378 (inactive),-1.1e-05 (inactive),0.00511 (inactive),-62.4% (inactive),-122% (inactive)
Cc1ccc(N(C(=O)c2ccncc2)C2C=CS(=O)(=O)C2)cc1 (stereo not drawn),816,-4% (inactive),-5.8% (inactive),114,-56.8% (inactive),117,-0.612 (inactive),-2.8e-05 (inactive),0.00723 (inactive),-4.78% (inactive),24.5% (inactive)
O=c1/c(=C/c2ccco2)sc2nc(-c3ccccc3Br)nn12,343,0.2% (inactive),14.2% (inactive),107,-34.7% (inactive),118,-0.585 (inactive),-2.3e-05 (inactive),0.00315 (inactive),16.2% (inactive),18.1% (inactive)
Cc1cc(OCC(O)CN2CCN(CCO)CC2)ccc1C(C)C (stereo not drawn),428,-0.5% (inactive),16.4% (inactive),94.9,24% (inactive),93.2,-0.439 (inactive),-3.1e-05 (inactive),0.00431 (inactive),9.34% (inactive),29.3% (inactive)
CCCCOc1ccccc1NC(=O)c1ccco1,334,11% (inactive),-21.3% (inactive),91.7,-54.6% (inactive),122,-0.517 (inactive),-4.6e-05 (inactive),0.00466 (inactive),18.5% (inactive),18.5% (inactive)
CCN(CC(=O)O)S(=O)(=O)c1cc(Cl)ccc1Cl,353,5.6% (inactive),10.8% (inactive),97.3,-33.4% (inactive),75.2,-0.416 (inactive),-2.7e-05 (inactive),0.00473 (inactive),-0.0466% (inactive),-0.284% (inactive)
O=C1COc2ccc(C(=O)COC(=O)CCc3ccc(S(=O)(=O)N4CCOCC4)cc3)cc2N1,410,-1.9% (inactive),12.6% (inactive),90.4,-119% (inactive),104,-0.37 (inactive),-5.9e-05 (inactive),0.00618 (inactive),4.84% (inactive),23.5% (inactive)
COc1ccc(C(=O)CN2C(=O)NC3(CCCc4ccccc43)C2=O)cc1OC (stereo not drawn),412,-9% (inactive),2.7% (inactive),94.1,35.3% (inactive),87.2,-0.51 (inactive),-2.4e-05 (inactive),0.00564 (inactive),15.1% (inactive),13.4% (inactive)
O=P(O)(O)C(O)C(F)(F)C(F)(F)C(F)(F)C(F)F (stereo not drawn),436,8.1% (inactive),-7% (inactive),108,12.7% (inactive),127,-0.31 (inactive),-2e-06 (inactive),0.0027 (inactive),19.8% (inactive),17.5% (inactive)
CCCCn1c(SCC(=O)NCc2ccccc2)nc2ccc(N3CCOCC3)cc2c1=O,372,4.3% (inactive),10.3% (inactive),89,-28% (inactive),110,-0.351 (inactive),2.2e-06 (inactive),0.00561 (inactive),-6.72% (inactive),5.47% (inactive)
O=C(Nc1ccc(S(=O)(=O)N2CCCCCC2)cc1)c1ccco1,355,1.5% (inactive),12.9% (inactive),105,-32.3% (inactive),126,-0.434 (inactive),-6.7e-05 (inactive),0.00521 (inactive),-8.22% (inactive),-19.4% (inactive)
CCCCOc1ccc(-c2ncc(C(=O)OCC)c(N)n2)cc1,377,1.6% (inactive),16.9% (inactive),73.4,-71.6% (inactive),115,-0.452 (inactive),-4.6e-05 (inactive),0.00612 (inactive),0.257% (inactive),-34.4% (inactive)
CCn1c(CCC(=O)Nc2nc3c(s2)CCCC3)nc2cc(S(=O)(=O)N(C)C)ccc21,288,1.4% (inactive),-9% (inactive),103,-54.4% (inactive),123,-0.398 (inactive),-3e-05 (inactive),0.00627 (inactive),14.6% (inactive),18.8% (inactive)
COc1ccc(C(O)Cn2c(=N)n(CCCN(C)C)c3ccccc32)cc1 (stereo not drawn),569,-12.9% (inactive),-27.4% (inactive),85.7,-30.3% (inactive),112,-0.587 (inactive),2.2e-05 (inactive),0.00727 (inactive),-10.7% (inactive),-0.929% (inactive)
Cc1ccc(S(=O)(=O)C2(C(=O)N3CCCCCC3)CC2)cc1,439,-0.7% (inactive),-0.7% (inactive),102,-46.5% (inactive),122,-0.611 (inactive),4.7e-05 (inactive),0.00663 (inactive),8.56% (inactive),1.57% (inactive)
COCCNC(=O)c1ccc(CS(=O)(=O)c2c(Cl)cccc2Cl)o1,462,-6.8% (inactive),22.9% (inactive),103,-46.3% (inactive),112,-0.428 (inactive),2.4e-05 (inactive),0.00478 (inactive),-1.52% (inactive),24.5% (inactive)
CCSc1ccccc1C(=O)NCc1ccc(S(N)(=O)=O)cc1,327,1.1% (inactive),-5.9% (inactive),104,-78.4% (inactive),120,-0.435 (inactive),-4.5e-05 (inactive),0.00523 (inactive),18.1% (inactive),16.5% (inactive)
CN(C)c1ccc(C(=O)OCC(=O)NC2CCCCC2)cc1,548,-0.3% (inactive),4.3% (inactive),90.3,-46.5% (inactive),110,-0.475 (inactive),-3.6e-05 (inactive),0.00547 (inactive),16.6% (inactive),10.9% (inactive)
CCOc1ccc(S(=O)(=O)n2c(C)nc3ccccc32)cc1,781,-5.8% (inactive),-0.6% (inactive),101,-99.9% (inactive),115,-0.627 (inactive),9.2e-06 (inactive),0.00517 (inactive),49.1% (inactive),5.17% (inactive)
O=C(CN1C(=O)COCC1=O)N1CCOCC1,377,-7% (inactive),11.7% (inactive),108,-35.1% (inactive),112,-0.422 (inactive),-0.00011 (inactive),0.00596 (inactive),9.66% (inactive),23.7% (inactive)
CC(C)OC(=O)CSc1nnc(-c2cccnc2)n1Cc1ccccc1,706,-16.4% (inactive),8.1% (inactive),88.7,5.1% (inactive),98.8,-0.356 (inactive),-4.8e-05 (inactive),0.00509 (inactive),8.88% (inactive),10.9% (inactive)
O=C(OCN1C(=O)c2ccccc2C1=O)c1ccc2c(=O)n3c(nc2c1)CCC3,380,-26.1% (inactive),29.8% (inactive),79.3,74.4% (inactive),96.4,-0.581 (inactive),-6.9e-05 (inactive),0.00527 (inactive),5.92% (inactive),16.5% (inactive)
O=c1c2[nH]c3cccc(Cl)c3c2ncn1CCN1CCCCC1,300,-2.8% (inactive),-4.9% (inactive),89,-0.5% (inactive),106,-0.618 (inactive),-2.5e-05 (inactive),0.00476 (inactive),16.5% (inactive),27.2% (inactive)
CCCOc1ccccc1NC(=O)c1ccc(N)cc1,428,7% (inactive),6.7% (inactive),106,-137% (inactive),114,-0.396 (inactive),-4.2e-05 (inactive),0.00363 (inactive),11.3% (inactive),18.2% (inactive)
CCc1cc2c(=O)c(-c3nc4ccccc4[nH]3)coc2c(CN2CCC(C)CC2)c1O,708,-7.9% (inactive),11.5% (inactive),102,15.3% (inactive),107,-0.552 (inactive),-3.1e-05 (inactive),0.00554 (inactive),7.38% (inactive),5.36% (inactive)
O=C(CSc1nc2cc(Cl)ccc2s1)N1CCN(C(=O)c2ccco2)CC1,725,2.4% (inactive),15.7% (inactive),97.9,-126% (inactive),141,-0.482 (inactive),-5.8e-05 (inactive),0.00555 (inactive),21.6% (inactive),27.6% (inactive)
OC1(c2cccc(C(F)(F)F)c2)CCNCC1,370,1.4% (inactive),-1.7% (inactive),106,-19% (inactive),118,-0.281 (inactive),2.4e-05 (inactive),0.007 (inactive),18.9% (inactive),22.1% (inactive)
Cc1cc(C)n(CC(=O)NC2CCCCC2)n1,406,-0.6% (inactive),-4.9% (inactive),105,-225% (inactive),114,-0.468 (inactive),-1.5e-06 (inactive),0.00622 (inactive),14.7% (inactive),18% (inactive)
